Screens: PubChem BioAssay, Sanford-Burnham Center for Chemical Genomics
PLAP act: human PLAP activation. activation fold at 20 µM. purified PLAP enzyme, luminescent substrate read-out; hits give high values. P05187. 96,000 tested, 1.2% active. AID 696; in the data active = activation fold above about 2
Target sequence (P05187 whole entry, looked up): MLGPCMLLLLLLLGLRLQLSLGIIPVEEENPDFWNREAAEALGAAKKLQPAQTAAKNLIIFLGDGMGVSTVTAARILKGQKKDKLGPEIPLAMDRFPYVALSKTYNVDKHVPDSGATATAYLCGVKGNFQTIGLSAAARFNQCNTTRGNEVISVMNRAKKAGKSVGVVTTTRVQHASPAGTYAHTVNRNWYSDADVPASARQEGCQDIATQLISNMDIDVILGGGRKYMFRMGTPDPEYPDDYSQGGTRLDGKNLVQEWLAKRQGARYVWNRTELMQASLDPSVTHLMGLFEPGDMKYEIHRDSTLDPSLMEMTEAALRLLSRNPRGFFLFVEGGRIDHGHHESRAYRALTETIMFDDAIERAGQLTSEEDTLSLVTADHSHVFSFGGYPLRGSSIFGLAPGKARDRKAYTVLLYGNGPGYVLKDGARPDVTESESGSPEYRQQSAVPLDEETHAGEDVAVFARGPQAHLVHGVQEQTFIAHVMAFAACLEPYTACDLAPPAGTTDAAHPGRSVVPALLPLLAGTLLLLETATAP
CYP2C9 act: increases human cytochrome P450 2C9 activity; P11712; recombinant CYP2C9, luciferin-H conversion, luminescence; hits give high values; factor 1 = untreated enzyme, 0 = blocked; activation factor at 5 µM; 96,000 tested, 1.4% active;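 active = activation factor of 2 or more for CYP2C9 at a 5 µM dose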;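 also: 0 = sulfaphenazole-blocked wells and 1 = vehicle-only wells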
CYP2C9 inhib: human CYP2C9 inhibition. 96,000 tested, 20% active. inhibition, % at 5 µM. CYP2C9 Supersomes, luciferin-H conversion, luminescence. P11712;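 active = blocking of liver enzyme CYP2C9 beyond about 50% at 5 µM, limit read from the data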
CYP2C19 inh: human CYP2C19 inhibition. P33261. CYP2C19 Supersomes, luciferin-H EGE luminescence, 30 min. inhibition, % at 5 µM. 96,000 tested, 21% active;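 active = CYP2C19 inhibition above a set limit at 5 µM in the primary screen, cut at about 50% in these data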;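 also: plate controls were negative control wells for no effect and 2.5 mM tranylcypromine positive control for full effect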
CYP2C19 act: cytochrome P450 2C19 (human) activation | activation factor at 5 µM | AID 1025 | 96,000 tested, under 10 active | P33261 | recombinant CYP2C19, luciferin-H EGE luminescence; hits give high values; 0 = fully inhibited enzyme, 1 = untreated enzyme;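 active = activation factor of at least 2 at 5 µM in the primary screen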;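 also: 0 = wells with 2.5 mM tranylcypromine and 1 = vehicle-only wells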
* marks the source's active call; other numbers are inactive results. An excerpt weighted towards active compounds, which were near 31% of everything screened.

SMILES | PLAP act | CYP2C9 act | CYP2C9 inhib | CYP2C19 inh | CYP2C19 act
COCCNC(=O)C(c1ccco1)N(Cc1ccc(OC)cc1)C(=O)Cn1nnc2ccccc21 (stereo not given) | 1.4 | 1.1 | -6.0 | -4.1 | 1
COc1ccc([N+](=O)[O-])cc1NC(=S)Nc1ccccc1 | 0.8 | 0.6 | 42.1 | 50.4* | 0.5
Cc1cc(C)nc(NCC(O)COc2ccccc2C)n1 (stereo not given) | 1.4 | 0.9 | 8.7 | 86.8* | 0.1
CCOCCCNC(=O)c1ccc(N(C)S(=O)(=O)c2ccc(OC)cc2)cc1 | 1.5 | 0.2 | 78.1* | 19.1 | 0.8
COCCNC(=O)c1cc2c(=O)n3cccc(C)c3nc2n(Cc2ccncc2)c1=N | 1.2 | 0.6 | 39.0 | 51.0* | 0.5
COc1ccc(-c2n[nH]c(=S)n2CC(C)C)cc1 | 2.5* | 0.4 | 56.1* | 78.5* | 0.2
CCOC(=O)c1[nH]c(=O)[nH]c1COC(=O)c1cc2ccccc2o1 | 2.2* | 0.4 | 57.0* | 12.5 | 0.9
Cc1cc(Nc2ccc(F)c(Cl)c2)n2ncnc2n1 | 0.8 | 1.1 | -6.5 | -27.3 | 1.3
CCOc1cc(NC(=S)NCC(C)C)c(OCC)cc1NC(=O)c1cccs1 | 0.9 | 0.9 | 7.6 | 2.1 | 1
CC(C)NC(=O)C(=O)NC1CCCCCC1 | 0.8 | 1.1 | -6.2 | 12.9 | 0.9
CCc1nc2c(n1O)CCc1nonc1-2 | 0.9 | 0.6 | 39.9 | 5.6 | 0.9
COc1cc2c(C)nc(C)c(C#N)c2cc1OC | 0.9 | 1 | 0.4 | -6.2 | 1.1
C=CCn1c(N)c(C(=O)NCc2cccnc2)sc1=S | 0.9 | 0.2 | 77.5* | 96.1* | 0
CC(=O)OCc1c(C(F)(F)F)nn(C)c1Oc1cccc(C(F)(F)F)c1 | 1 | 0.6 | 37.3 | 74.3* | 0.3
CC(=O)Nc1ccc(S(=O)(=O)Nc2nc3ccccc3s2)cc1 | 1.2 | 0.4 | 61.7* | 33.2 | 0.7
C=CCn1c(Cc2csc(N)n2)nnc1SCC(=O)OCC | 0.9 | 1.1 | -8.0 | 39.7 | 0.6
O=C(CSc1nnc(C2CC2)n1Cc1ccccc1)c1cc2ccccc2o1 | 1.4 | 0.1 | 87.8* | 92.7* | 0.1
Nn1c(SCC(=O)NCCC2=CCCCC2)nnc1C(F)(F)F | 1 | 0.8 | 23.0 | 48.8 | 0.5
O=C(COc1ccc(Br)cc1)Nc1ccncc1 | 0.8 | 0 | 97.0* | 100.2* | 0
CCN(CC)S(=O)(=O)c1ccc(C(=O)NCc2ccc3c(c2)cc(C)n3C)cc1 | 1 | 0.5 | 47.0 | 4.6 | 1
O=C(c1ccccn1)N(Cc1ccco1)C1(C(=O)NC2CCCCC2)CCCCC1 | 1.3 | 0.8 | 15.1 | 1.9 | 1
Cn1cc(CN2CCN(c3ccccc3)CC2)c2ccccc21 | 1.4 | 1.7 | -74.9 | 33.9 | 0.7
CCC(=O)N1CCc2cc(S(=O)(=O)CCC(=O)Nc3ccc(F)c(F)c3)ccc21 | 0.8 | 0.5 | 52.3* | 27.8 | 0.7
CC(C)(C)c1ccc(C(=O)NCc2cccnc2)cc1 | 1.1 | 0.3 | 68.9* | 58.8* | 0.4
O=c1c(-c2cccc3ccccc23)[n+]([O-])c2ccccc2n1O | 1.1 | 0.3 | 75.0* | -9.5 | 1.1
SMILES | PLAP act | CYP2C9 act | CYP2C9 inhib | CYP2C19 inh | CYP2C19 act
COc1ccc(N2CC(C(=O)OCC(=O)NCc3ccccc3)CC2=O)cc1 (stereo not given) | 1.1 | 0.9 | 13.0 | -5.7 | 1.1
CCCN(Cc1ccccc1)S(=O)(=O)c1ccc(N2C(=O)CCC2=O)cc1 | 1 | 0.6 | 42.1 | 24.1 | 0.8
O=C1/C(=C/c2cccnc2)Oc2cc(OS(=O)(=O)c3ccccc3)ccc21 | 1.2 | 0.4 | 56.5* | 34.8 | 0.7
Nc1ncc(Br)cc1S(=O)(=O)NCCC(=O)N1CCN(c2ncccn2)CC1 | 1 | 0.6 | 40.8 | 59.6* | 0.4
N#Cc1nc(-c2cccc3ccccc23)oc1N1CCCCC1 | 0.9 | 1.1 | -5.4 | -6.4 | 1.1
C=CCn1c(SC(C)C(=O)NCCC2=CCCCC2)nc2ccccc2c1=O (stereo not given) | 1.1 | 0.4 | 56.0* | 46.9 | 0.5
Cn1c(=O)[nH]c(=O)c2c1nc(N1CCCC1)n2CCSc1nc2ccccc2[nH]1 | 0.7 | 0.9 | 9.3 | -6.0 | 1.1
COC(=O)c1sccc1NC(=S)N1CCCCC1 | 1.1 | 1.2 | -21.0 | 31.5 | 0.7
O=C(NCCc1ccccc1)c1cc(-c2ccc3c(c2)OCO3)on1 | 0.7 | 0.8 | 20.7 | 3.4 | 1
O=C(NCc1ccc2c(c1)OCO2)c1ccc(N2CCCC2=O)cc1 | 1 | 0.7 | 29.1 | 23.1 | 0.8
Cc1nc(NCCc2ccccc2F)c(C#N)c(C)c1[N+](=O)[O-] | 0.9 | 0.3 | 67.8* | 26.2 | 0.7
CC(CCc1ccccc1)NC(=O)c1ccc(C(=O)NC(C)CCc2ccccc2)cc1 (stereo not given) | 0.2 | 0.8 | 16.3 | 9.6 | 0.9
O=C(CCC(=O)NC1CCN(Cc2ccccc2)CC1)NCc1ccco1 | 1.1 | 1.1 | -9.1 | 4.0 | 1
CCC(=O)N1CCc2cc(S(=O)(=O)CCC(=O)Nc3cccc(F)c3)ccc21 | 0.9 | 0.9 | 8.7 | 7.0 | 0.9
CCn1c(O)c(C=NCCN2CCOCC2)sc1=S | 0.9 | 1 | -2.0 | 21.3 | 0.8
N#Cc1nc(-c2ccccc2Cl)oc1N1CCCCC1 | 1 | 0.2 | 81.4* | 85.6* | 0.1
CC1CN(CCc2ccccc2)c2nc3c(c(=O)[nH]c(=O)n3C)n2C1 (stereo not given) | 1.4 | 0.4 | 56.6* | 73.5* | 0.3
COC(=O)C1CN(S(=O)(=O)c2ccc(C)cc2)CCN1S(=O)(=O)c1ccc(C)cc1 (stereo not given) | 1.2 | 1.1 | -12.8 | 8.9 | 0.9
CCCCn1nc(C(=O)O)ccc1=O | 1.1 | 0.9 | 9.3 | 7.5 | 0.9
Cc1ccc(S(=O)(=O)c2nc(C)c3c(n2)CCC3)cc1 | 1.1 | 2.2* | -117.1 | 36.3 | 0.6
C/C(Cl)=C\Cn1c(NCCCn2ccnc2)nc2c1c(=O)n(C)c(=O)n2C | 0.9 | 0 | 99.6* | 77.0* | 0.2
Cc1cc(C)cc(NC(=O)CCc2nc3ccccc3[nH]2)c1 | 1 | 1.3 | -29.0 | 1.4 | 1
COc1ccccc1OCC(=O)OCC(=O)NCCN1C(=O)CSC1=O | 1.1 | 1.2 | -16.3 | -12.4 | 1.1
COc1ccc(CCC(C)Nc2cccc(F)c2)cc1 (stereo not given) | 1.1 | 1 | -3.2 | 11.6 | 0.9
CCOC(=O)c1nn(-c2ccc(F)cc2)c(C)c1C(C)=O | 0.9 | 0.8 | 19.4 | 99.1* | 0
CCC(=O)Nc1nc2nc(C)cc(=O)n2[nH]1 | 1 | 1 | -3.1 | 3.4 | 1
Cc1noc2ncnc(Sc3ccccc3Cl)c12 | 1.2 | 0.3 | 68.2* | 100.0* | 0
CCCCNc1cc(C)nc(N2CCOCC2)n1 | 1.2 | 1 | 4.7 | 25.2 | 0.7
Cc1nc(-c2cccc(NS(=O)(=O)c3cccc4ccccc34)c2)cs1 | 1.5 | 1.1 | -5.6 | 97.5* | 0
